Screens (PubChem BioAssay)
Shown are actives, neighbours in structure and some others; about 19% of the full set was active somewhere.
Marburg entry inh: blocks Marburg virus binding to or entry into cells; Marburg virus pseudotyped entry inhibition, cell reporter; Potency, µM (top dose mostly 37.8 µM), for inactives: top-dose activity change, negative = inhibition, actives largely listed as inhibitors; actives 1.8% (n = 300,000); calls by dose curve; tested in HEK293 cells; further: potency means the concentration at half of the fitted maximal effect; on the % scale 0 is the no-effect control and ±100 the full control effect
Shiga toxin inh: blocks Shiga toxin action in Vero cells; inhibition, % at 38.7 µM; actives 9.2% (n = 290,000); Vero cells, Shiga toxin protein synthesis inhibition reporter; in the data active means inhibition mostly above about 28%, no sharp cut-off; inactive means mostly below about 43%; further: 0% is about no effect
Pf growth 48h: P. falciparum growth inhibition at 48 hours (one generation). P. falciparum luciferase growth in erythrocytes, 48 h. Potency, µM (doses to about 28.7 µM), for the others: top-dose activity change, negative = inhibition, usual class: inhibitors. actives 5.9% (n = 310,000). AID 504832; further: potency means the concentration at half of the fitted maximal effect; on the % scale 0 is the no-effect control and ±100 the full control effect
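In quantitative HTS format, infected erythrocytes bearing luciferase-reporter parasites were treated for a single generation at 37 C. Luminescence after adding detection reagent served as the growth measure.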
Cycloheximide cs: affects cycloheximide protein synthesis inhibition readout, counter-screen. cell reporter, cycloheximide protein synthesis inhibition counterscreen. max response, %. AID 2314. actives 12% (n = 300,000); in the data active means max response mostly above about 13%, no sharp cut-off; inactive means mostly below about 14%; further: read at 38.3 µM for the half of the compounds with a filed dose; 0% is about no effect
LASV entry inh: blocks Lassa virus binding to or entry into cells. actives 1.2% (n = 300,000). Potency, µM (top dose mostly 37.9 µM), inactives show at the highest dose activity change, negative = inhibition, most hits filed as inhibitors. Lassa virus pseudotype entry inhibition, cell reporter; calls by dose curve; tested in HEK293 cells; further: potency means the concentration at half of the fitted maximal effect; on the % scale 0 is the no-effect control and ±100 the full control effect; nearly all actives have a fitted effect of over 50% in size
Pf growth 96h: P. falciparum growth inhibition at 96 hour, primary screen for plastid delayed-death inhibitors; P. falciparum luciferase reporter growth, 96 h; actives 6.9% (n = 320,000); Potency, µM (highest dose often 28.7 µM), for the others: at the highest dose activity change, negative = inhibition, most hits filed as inhibitors; further: potency means the concentration at half of the fitted maximal effect; on the % scale 0 is the no-effect control and ±100 the full control effect
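Plates of compound plus infected erythrocytes (2% hematocrit, 0.05% parasitemia final) incubate 96 hours, 37 C, 5% CO2. Detection reagent added; reduced luminescence from the parasites' luciferase reporter flags inhibition.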
The depositor's hits bear a star; ? = inconclusive; nt = no result given; [ ] = another dose, or the depositor's remark. Unless noted, the call rests on the fitted dose curve; in most records, active means well fitted inhibition curve with a large enough effect; inconclusive means small, poorly fitted or top-dose-only effect, or another doubt; inactive means no such curve, though single readings can be large or run the other way.

SMILES	Marburg entry inh	Shiga toxin inh	Pf growth 48h	Cycloheximide cs	LASV entry inh	Pf growth 96h
Cc1ccc(CCCNC(=O)C2CCC(=O)N(Cc3cccc(F)c3)C2)cc1 (stereo not drawn)	4.2%[46.1 µM]	-2.2	?	13.8*	?	6.6%
Cc1cc(C)c2cc(C(=O)Nc3ccc4c(c3)OCO4)[nH]c2c1	-17.4%[46.1 µM]	-13.8	9.7%	-3.6	-5.3%[46.1 µM]	9.5%
COc1cccc(C(=O)N2CCN(Cc3ccccc3Br)CC2)c1	nt	-8.0	25.2%	-2.1	nt	?
O=C(COc1ccc(/C=C\[N+](=O)[O-])cc1)N1CCOCC1	nt	-5.5	?	-0.6	nt	91.7%
COC(=O)c1sc(SC)c(S(=O)(=O)C(C)C)c1N	nt	-3.5	?	-0.4	nt	-17.6%
OC1(CNCc2cn[nH]c2-c2cc3ccccc3o2)CCCCC1	7.94µM*	-4.8	15.2%	-5.9	-29.9%	34.4%
c1ccc(-n2ncc3c(N4CCN(c5ccccn5)CC4)nc(N4CCCCC4)nc32)cc1	nt	2.4	16.2%	-1.3	nt	-36.9%
COc1ccc(CC(=O)Nc2nc3ccccc3s2)cc1S(=O)(=O)N1CCOCC1	?	-13.6	?	1.4	?	?
CC1(C)CNc2cc([N+](=O)[O-])ccc2S1	23.9%[46.1 µM]	58.1*	?	39.3*	10.1%	-29.3%
COc1cc2c3nnc(-c4ccc(F)cc4)c-3cn(Cc3ccccc3)c2cc1OC	0.0%	12.5	?	0.8	nt	0.415µM*
COc1ccc(/C=N/NC(=O)c2cc(OC)c(OC)c(OC)c2)cc1CN1CCc2cc(OC)c(OC)cc2C1C (stereo not drawn)	14.1µM*	-8.9	?	-1.9	-20.1%	?
COc1ccc(NC(=O)CCCCC(=O)Nc2ccc(OC)cc2)cc1	22.3%	nt	12.3%	1.0	11.6%	8.0%
CCOC(=O)c1ccccc1NC(=O)COC(=O)C1CC(=O)N(c2ccc3c(c2)OCCO3)C1 (stereo not drawn)	-28.1%	nt	10.7%	nt	0.0%	0.0%
Cn1ncc(Br)c1C(=O)Nc1ccc(F)cc1F	8.5%	6.1	12.8%	-1.9	-18.2%	7.5%
O=C(Nc1ccc2c(c1)OCO2)C1CCCN1C(=O)Nc1ccccc1 (stereo not drawn)	1.2%[46.1 µM]	31.4	-5.8%	-1.8	13.9%	-3.5%
O=c1[nH]c(=O)n(Cc2ccccc2)c2c1CCC2	2.6%	1.4	1.0%	3.6	-17.5%	nt
O=C(NCc1ccccn1)c1ccc(Cl)c(S(=O)(=O)Nc2ccccc2C(=O)NCc2ccccn2)c1	-7.0%	-7.2	11.7µM*	0.9	7.2%	9.28µM*
COc1cc(C(C)=O)ccc1OCC(O)CN1CCN(c2ccc(C)cc2C)CC1 (stereo not drawn)	-10.7%	nt	-9.2%	1.0	-12.0%	?
CCCc1cc(C(=O)N/N=C/c2cccn2C)cs1	?	109.5*	-22.2%	61.8*	8.8%	2.1%
COc1ccc(OC)c(C(=O)Nc2ccc3[nH]ccc3c2)c1	-8.9%	nt	nt	nt	?	nt
CCOC(=O)c1c(C)[nH]c(CCC(=O)Nc2cc(C)cc(C)c2)c1C	nt	nt	nt	nt	8.4%[46.1 µM]	nt
O=C(c1ccc(F)cc1Cl)N1CCN(CCc2ccccc2)CC1	20.7%[46.1 µM]	-8.8	5.2%	1.0	-1.0%[46.1 µM]	8.28µM*
COc1ccccc1CN1CC(C(=O)NCc2cccnc2)CC1=O (stereo not drawn)	?	-11.1	15.1%	-1.9	22.4%	2.08µM*
CC(C)C[C@H](NC(=O)c1[nH]cnc1C(=O)N[C@H](C)c1ccccc1)C(=O)OCc1ccccc1	nt	-8.1	?	-1.2	nt	?
Cc1ccc(Nc2nc(=O)c3cccnc3s2)cc1	?	71.7*	95.3%	26.1*	?	6.9%
SMILES	Marburg entry inh	Shiga toxin inh	Pf growth 48h	Cycloheximide cs	LASV entry inh	Pf growth 96h
Cc1c(Br)c(-c2n[nH]c(=S)n2Cc2ccco2)nn1C	13.4%	-27.4	6.8%	-1.4	-14.6%	17.2%
CN1c2ccsc2/C(=N/Nc2ccc(F)cc2)CS1(=O)=O	-1.2%[46.1 µM]	53.6	?	26.7*	-0.2%	?
CCOCCCNC(c1ccccc1)c1ccncc1 (stereo not drawn)	nt	-17.7	2.5%	0.2	nt	5.2%
COc1ccc(Cn2nnnc2C(c2ccc3ncccc3c2)N2CCN(C3CCCCC3)CC2)cc1 (stereo not drawn)	nt	-7.9	?	2.7	nt	0.9%
Oc1ccc(Nc2nc(Cl)nc(NCc3ccco3)n2)cc1	5.1%	38.0	-19.4%	34.4*	0.8%	-28.8%
CC(C)c1cc(CNC(=O)C2CCC(=O)N(CCc3ccc(Cl)cc3)C2)on1 (stereo not drawn)	nt	26.9	?	9.2	nt	33.2%
